Test results published in PubChem BioAssay (EPA / NIEHS).
Where “and” joins values, the source holds several entries; their conditions need not be identical. Equal entries are not always repeated. A structure can be active in one record and inactive in another. Calls of active or inactive are those of the source. Rule for the calls: active = hit-call score of the fitted dose curve at least 0.9, where 1 is the maximum; inactive = score below 0.9.

How the values were obtained:
[1] = read-out: Macrophage colony-stimulating factor (MCSF), CSF1 (gene 1435); experiment: BSK_hDFCGF_MCSF: BioMAP Diversity Plus: hDFCGF Assay for Macrophage colony-stimulating factor (MCSF) Biomarker Activity (AID 2283060); conditions: primary human foreskin fibroblasts; actives raise or lower the signal
In short: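 Human foreskin primary fibroblasts were treated with test chemical for 24 h, and M-CSF was then measured by ELISA. Data were fitted bidirectionally against DMSO as the negative control and activity baseline.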

[2] = BSK_hDFCGF_SRB: Viability Assessment in the BioMAP Diversity Plus: hDFCGF Assay (AID 2283061); conditions: primary human foreskin fibroblasts;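 note: cells exposed to compound for 24 h before the read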
In short: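 Human foreskin primary fibroblasts were treated with compound and assessed 24 h after dosing. Total protein was measured by sulforhodamine B staining (0.1% SRB after 10% TCA fixation, 560 nm read) as a cytotoxicity marker, with bidirectional fitting against DMSO baseline.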

[3] = read-out: TIMP metallopeptidase inhibitor 1 (TIMP1), TIMP1 (gene 7076); experiment: BSK_hDFCGF_TIMP1: BioMAP Diversity Plus: hDFCGF Assay for TIMP metallopeptidase inhibitor 1 (TIMP1) Biomarker Activity (AID 2283062); conditions: primary human foreskin fibroblasts; actives raise or lower the signal
In short: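 Primary human foreskin fibroblasts in the hDFCGF system were dosed with compound for 24 h, then TIMP-1 was measured by ELISA. Activity was fitted bidirectionally relative to DMSO control; parallel SRB staining assessed cytotoxicity.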

[4] = read-out: Monokine induced gamma interferon (MIG), CXCL9 (gene 4283); experiment: BSK_hDFCGF_MIG: BioMAP Diversity Plus: hDFCGF Assay for Monokine induced gamma interferon (MIG) Biomarker Activity (AID 2283063); conditions: primary human foreskin fibroblasts; actives raise or lower the signal
In short: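 ELISA read-out of MIG from primary human dermal fibroblasts 24 h post-dosing. Gain or loss of signal fitted bidirectionally, DMSO as baseline.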

[5] = read-out: Matrix Metallopeptidase 1 (MMP1), MMP1 (gene 4312); experiment: BSK_hDFCGF_MMP1: BioMAP Diversity Plus: hDFCGF Assay for Matrix Metallopeptidase 1 (MMP1) Biomarker Activity (AID 2283064); conditions: primary human foreskin fibroblasts; actives raise or lower the signal
In short: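 Primary human foreskin fibroblasts in the hDFCGF system were dosed with test chemical, and MMP1 was measured by ELISA 24 h later. Values come from bidirectional curve fitting against the DMSO baseline.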

[6] = read-out: Vascular cell adhesion molecule 1 (VCAM1), VCAM1 (gene 7412); experiment: BSK_hDFCGF_VCAM1: BioMAP Diversity Plus: hDFCGF Assay for Vascular cell adhesion molecule 1 (VCAM1) Biomarker Activity (AID 2283065); conditions: primary human foreskin fibroblasts; actives raise or lower the signal;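 for AC50: VCAM-1 protein level quantified by ELISA after 24 h chemical exposure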
In short: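 Primary human foreskin fibroblasts (hDFCGF system) were dosed with chemical and VCAM-1 was measured by ELISA 24 h later. Bidirectional curve fitting used DMSO as negative control and activity baseline.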

[7] = read-out: Plasminogen activator inhibitor-1 (PAI1), SERPINE1 (gene 5054); experiment: BSK_hDFCGF_PAI1: BioMAP Diversity Plus: hDFCGF Assay for Plasminogen activator inhibitor-1 (PAI1) Biomarker Activity (AID 2283066); conditions: primary human foreskin fibroblasts; actives raise or lower the signal
In short: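 Human foreskin fibroblast primary cells, 24 h chemical exposure; PAI-1 measured by ELISA. Bidirectional fitting relative to DMSO; parallel cultures stained with SRB for total protein to flag overt cytotoxicity.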

[8] = read-out: Intercellular Adhesion Molecule 1 (ICAM1), ICAM1 (gene 3383); experiment: BSK_KF3CT_ICAM1: BioMAP Diversity Plus: KF3CT Assay for Intercellular Adhesion Molecule 1 (ICAM1) Biomarker Activity (AID 2283067); conditions: primary human keratinocytes with fibroblasts; actives raise or lower the signal
In short: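 Human keratinocyte plus foreskin fibroblast primary co-culture was exposed to chemical for 24 h. ICAM-1 was then quantified by ELISA, and the data were fit bidirectionally against DMSO as the negative control and baseline.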

[9] = read-out: Interferon-gamma inducible Protein 10 (IP10), CXCL10 (gene 3627); experiment: BSK_KF3CT_IP10: BioMAP Diversity Plus: KF3CT Assay for Interferon-gamma inducible Protein 10 (IP10) Biomarker Activity (AID 2283068); conditions: primary human keratinocytes with fibroblasts; actives raise or lower the signal
In short: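 KF3CT co-culture (keratinocytes + foreskin fibroblasts), 24 h compound, IP-10 by ELISA; bidirectional fit vs DMSO baseline.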

[10] = BSK_KF3CT_SRB: Viability Assessment in the BioMAP Diversity Plus: KF3CT Assay (AID 2283069); conditions: primary human keratinocytes with fibroblasts
In short: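 Human primary keratinocyte plus foreskin fibroblast co-culture exposed to chemicals for 24 h. Total protein measured by 0.1% sulforhodamine B staining after 10% TCA fixation, read at 560 nm; bidirectional fitting versus DMSO baseline.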

[11] = read-out: TIMP metallopeptidase inhibitor 2 (TIMP2), TIMP2 (gene 7077); experiment: BSK_KF3CT_TIMP2: BioMAP Diversity Plus: KF3CT Assay for TIMP metallopeptidase inhibitor 2 (TIMP2) Biomarker Activity (AID 2283071); conditions: primary human keratinocytes with fibroblasts; actives raise or lower the signal
In short: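 Co-culture of human primary keratinocytes and foreskin fibroblasts, measured 24 h after chemical dosing. TIMP-2 quantified by ELISA and fitted in both directions relative to DMSO. Cytotoxicity checked in parallel cultures by SRB total-protein staining.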

[12] = read-out: C-C motif chemokine 2 (Homo sapiens) (UniProt P13500); experiment: BSK_KF3CT_MCP1: BioMAP Diversity Plus: KF3CT Assay for Monocyte Chemoattractant Protein 1 (MCP1/CCL2) Biomarker Activity (AID 2283073); conditions: primary human keratinocytes with fibroblasts; actives raise or lower the signal
In short: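 Human keratinocyte plus foreskin fibroblast primary co-culture exposed to chemical for 24 h. MCP-1 levels measured by ELISA. Bidirectional curve fitting relative to DMSO negative control as baseline.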

[13] = read-out: Matrix Metallopeptidase 9 (MMP9), MMP9 (gene 4318); experiment: BSK_KF3CT_MMP9: BioMAP Diversity Plus: KF3CT Assay for Matrix Metallopeptidase 9 (MMP9) Biomarker Activity (AID 2283074); conditions: primary human keratinocytes with fibroblasts; actives raise or lower the signal;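 for AC50: MMP9 protein level quantified by ELISA in the co-culture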
In short: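 Keratinocyte plus foreskin fibroblast human primary skin co-culture was dosed with chemical and MMP-9 was quantified by ELISA 24 h later. Bidirectional curve fitting used DMSO as negative control and activity baseline.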

[14] = read-out: urokinase plasminogen activator (uPA), PLAU (gene 5328); experiment: BSK_KF3CT_uPA: BioMAP Diversity Plus: KF3CT Assay for urokinase plasminogen activator (uPA) Biomarker Activity (AID 2283075); conditions: primary human keratinocytes with fibroblasts; actives raise or lower the signal
In short: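 Human keratinocyte plus foreskin fibroblast primary co-culture exposed to chemical for 24 h. uPA levels were quantified by ELISA, and activity was fitted bidirectionally against a DMSO negative-control baseline.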

[15] = read-out: CD40, CD40 (gene 958); experiment: BSK_LPS_CD40: BioMAP Diversity Plus: LPS Assay for CD40 Biomarker Activity (AID 2283076); conditions: primary human HUVEC with PBMC; actives raise or lower the signal
In short: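 Primary human umbilical vein endothelial cells co-cultured with peripheral blood mononuclear cells, LPS-stimulated, were dosed with chemical and read 24 h later. CD40 levels were measured by ELISA and fitted bidirectionally against DMSO as negative control and baseline.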

[16] = read-out: E-selectin (Homo sapiens) (UniProt P16581); experiment: BSK_LPS_Eselectin: BioMAP Diversity Plus: LPS Assay for Eselectin Biomarker Activity (AID 2283077); conditions: primary human HUVEC with PBMC; actives raise or lower the signal
In short: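 Human umbilical vein endothelial cells co-cultured with peripheral blood mononuclear cells under LPS stimulation; E-selectin measured by ELISA 24 h after chemical dosing. Activity fitted bidirectionally against DMSO as negative control and baseline.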

[17] = read-out: Interleukin-8 (IL8), CXCL8 (gene 3576); experiment: BSK_LPS_IL8: BioMAP Diversity Plus: LPS Assay for Interleukin-8 (IL8) Biomarker Activity (AID 2283078); conditions: primary human HUVEC with PBMC; actives raise or lower the signal
In short: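 Human umbilical vein endothelial cells co-cultured with PBMC were stimulated with LPS; IL-8 levels were measured by ELISA 24 h after chemical dosing. Activity was fitted bidirectionally against DMSO as negative control and baseline.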

[18] = BSK_LPS_SRB: Viability Assessment in the BioMAP Diversity Plus: LPS Assay (AID 2283079); conditions: primary human HUVEC with PBMC;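 note: total protein by sulforhodamine B absorbance as a cytotoxicity measure; measured one day after compound addition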
In short: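 Human umbilical vein endothelial cells co-cultured with PBMC (LPS system) were dosed for 24 h. Total protein was stained with 0.1% sulforhodamine B after 10% TCA fixation, read at 560 nm, and fitted bidirectionally against DMSO baseline.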

[19] = read-out: Interleukin-1 alpha (IL1a), IL1A (gene 3552); experiment: BSK_KF3CT_IL1a: BioMAP Diversity Plus: KF3CT Assay for Interleukin-1 alpha (IL1a) Biomarker Activity (AID 2283070); conditions: primary human keratinocytes with fibroblasts; actives raise or lower the signal
In short: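 Human keratinocyte plus foreskin fibroblast primary co-culture, sampled 24 h after chemical dosing. IL-1a measured by ELISA; responses fitted bidirectionally against DMSO baseline (negative control), so gain or loss of signal both count.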

Measured: AC50

E-selectin (Homo sapiens), sequence (P16581 whole entry, looked up): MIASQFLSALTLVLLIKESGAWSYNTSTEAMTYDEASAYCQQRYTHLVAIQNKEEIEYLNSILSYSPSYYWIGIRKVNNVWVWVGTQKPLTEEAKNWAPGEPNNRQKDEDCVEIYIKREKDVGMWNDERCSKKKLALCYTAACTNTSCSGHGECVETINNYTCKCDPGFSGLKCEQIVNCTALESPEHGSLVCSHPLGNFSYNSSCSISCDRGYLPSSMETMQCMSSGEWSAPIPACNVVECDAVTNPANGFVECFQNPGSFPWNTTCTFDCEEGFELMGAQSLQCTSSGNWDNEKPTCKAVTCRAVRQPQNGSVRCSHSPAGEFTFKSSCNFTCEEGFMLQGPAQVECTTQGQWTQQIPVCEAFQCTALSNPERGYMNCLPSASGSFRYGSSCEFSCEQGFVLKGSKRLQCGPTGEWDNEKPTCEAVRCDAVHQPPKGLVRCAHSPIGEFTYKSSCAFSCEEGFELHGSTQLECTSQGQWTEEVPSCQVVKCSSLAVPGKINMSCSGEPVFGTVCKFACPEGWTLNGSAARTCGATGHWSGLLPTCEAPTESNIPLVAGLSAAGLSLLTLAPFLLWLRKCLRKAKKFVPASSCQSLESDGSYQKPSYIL

O=S(=O)(OCC(F)(F)F)C(F)(F)C(F)(F)C(F)(F)C(F)(F)F
inactive: [1] | [2] | [3] | [4] | [5] | [6] | [7] | [8] | [9] | [10] | [11] | [12] | [13] | [14] | [15] | [16] | [17] | [18]
active: [14] 9.13 µM | [15] 24.3 µM | [16] 41.4 µM

NCC(F)(F)C(F)(F)C(F)(F)C(F)(F)C(F)(F)C(F)(F)C(F)(F)C(F)(F)F
inactive: [1] | [2] | [3] | [4] | [5] | [6] | [7] | [8] | [9] | [10] | [19] | [12] | [13] | [14] | [15] | [16] | [17] | [18]

C=CC(=O)OCC(F)(F)C(F)(F)C(F)(F)COC(=O)C=C
active: [1] 2.55 µM and 1.94 µM | [2] 2.51 µM and 2.73 µM | [3] 2.37 µM and 737 nM | [4] 918 nM and 499 nM | [5] 5.8 µM and 4.94 µM | [6] 2.35 µM and 1.96 µM | [7] 3.85 µM and 3.09 µM | [8] 21.8 µM and 21.3 µM | [9] 28.4 µM and 17.6 µM | [10] 36.6 µM and 41.6 µM | [11] 30 µM | [12] 22.3 µM and 12.7 µM | [13] 24 µM and 20.9 µM | [14] 21.1 µM and 25.7 µM | [15] 8.33 µM and 8.66 µM | [16] 16.1 µM and 13.1 µM | [17] 15.9 µM and 14.8 µM | [18] 48.6 µM and 47.4 µM

O=C(F)C1(F)C(F)(F)C(F)(F)C(F)(F)C(F)(F)C1(F)F
inactive: [1] | [2] | [3] | [4] | [5] | [6] | [7] | [8] | [9] | [10] | [19] | [11] | [12] | [13] | [14] | [15] | [16] | [17] | [18]

NS(=O)(=O)C(F)(F)C(F)(F)C(F)(F)C(F)(F)C(F)(F)C(F)(F)F
active: [6] 26.9 µM | [13] 14.6 µM | [15] 20.1 µM | [18] 40.1 µM
inactive: [1] | [2] | [3] | [4] | [5] | [6] | [7] | [8] | [9] | [10] | [19] | [11] | [12] | [13] | [14] | [15] | [16] | [17] | [18]

O=C(O)C(F)(F)C(F)(F)C(F)(F)OC(F)(C(F)(F)F)C(F)(F)F
active: [13] 24.7 µM | [17] 7.64 µM and 9.75 µM
inactive: [1] | [2] | [3] | [4] | [5] | [6] | [7] | [8] | [9] | [10] | [11] | [12] | [13] | [14] | [15] | [16] | [18]
